# Experimental data as given in PubChem BioAssay (Tox21).
# Results filed as inconclusive are left out. Unmarked numbers belong to inactive results. Calls of active or inactive are those of the source. The call rests on the fitted dose curve; in most records, active means well fitted cell-killing curve with a large enough effect in the repeat runs; inconclusive means weak or mixed curves, or effect the other way; inactive means no such curve, though single readings can be large or run the other way.
# Test: qHTS assay to identify small molecule agonists of the RXR signaling pathway - cell viability counter screen (AID 1159529); further: nearly all actives have a fitted effect of over 50% in size
# Conditions: RXR-alpha-bla HEK293T viability, CellTiter-Glo, 16 h; series mostly up to 76.8 µM; activity change, negative = cytotoxicity: at the top concentration
# Source text: National Center for Advancing Translational Sciences [NCATS]
# NIH Chemical Genomics Center [NCGC]
# U.S. Environmental Protection Agency [EPA]
# National Institutes of Environmental Health Sciences [NIEHS]
# National Toxicology Program [NTP]
# U.S. Food and Drug Administration [FDA]
# The Retinoid X receptor (RXR), a nuclear hormone receptor expressed in liver, spleen, placenta, epidermis, central nervous system. These receptors are able to form homo and heterodimers with other nuclear receptors and due to this heterodimerizing ability, RXR functions as master regulators producing diverse physiological effects. Three subtypes of RXR exist; alpha, beta and gamma. Retinoid X receptor alpha (RXR-alpha) has potential roles in metabolic signaling pathways, skin alopecia, dermal cysts, cardiac development, insulin sensitization etc. Therefore screening environmental chemicals on RXR-alpha signaling can be used for the studies focused on such therapeutic applications. For quantification of RXR-alpha ligands signaling, GeneBLAzer RXR alpha-UAS-bla HEK 293T (Life Technologies, Carlsbad, CA) cells containing a beta-lactamase reporter-gene under control of Retinoid X receptor-alpha response element were used to screen Tox21 10K library. The cytotoxicity of the Tox21 compound library against the RXR-alpha HEK 293T cell line was tested in parallel by measuring cell viability using CellTiter-Glo assay (Promega Corporation, Madison, WI) in the same wells.
# Tox21 Assay Protocol Summary:
# RXR-alpha HEK 293T cells were dispensed at 2,000 cells/6 uL of assay medium containing 2% charcoal-stripped FBS using a Multidrop Combi (ThermoFisher Scientific, Waltham, MA) dispenser. The assay was performed in black wall/clear-bottom 1536-well plates (Greiner Bio-One North America Inc. Monroe, NC). Tetraoctyl ammonium bromide was used as a positive control in the cytotoxicity screen. After the assay plates were incubated at 37 C and 5% CO2 for 5 hr, 23 nL of compounds dissolved in DMSO, positive control or DMSO only were transferred to the assay plate by a Pintool station (Kalypsys, San Diego, CA). The assay plates were incubated at 37 C and 5% CO2 for 16 hr. One uL of LiveBLAzer B/G FRET substrate (Life Technologies) was added using a Flying Reagent Dispenser (FRD) (Aurora Discovery, San Diego, CA) and the plates were incubated at room temperature for 2 hr. Fluorescence intensity (405 nm excitation, 460/530 nm emission) was measured using an Envision plate reader (PerkinElmer, Shelton, CT). For cytotoxicity, 4 uL/well of CellTiter-Glo reagent was added into the assay plates using an FRD. After 30 min incubation at room temperature, the luminescence intensity was measured using a ViewLux plate reader (PerkinElmer).
# On the % scale 0 is the no-effect control and ±100 the full control effect; potency means the concentration at half of the fitted maximal effect.
Structure (SMILES),"activity change, negative = cytotoxicity",Potency
O=NN1CCN(N=O)CC1,5.6%,–
CCOP(=S)(OCC)Oc1ncn(-c2ccccc2)n1,-15.3%,–
COc1ccc(C(=O)N2CCCC2=O)cc1,18.6% [at 35.3 µM],–
CCCCCCBr,-1.1%,–
CC(=O)Nc1cc([As](=O)(O)O)ccc1O,1.5% [at 35.3 µM],–
CC(C)(C)OC(=O)c1ncn2c1[C@@H]1CCCN1C(=O)c1c(Br)cccc1-2,-28.7% [at 35.3 µM],–
CCCCc1c(C)nc(NCC)[nH]c1=O,-2.03%,–
CNNC,0.595%,–
O=C(Nc1ccccc1)N(Cc1ccc(Cl)cc1)C1CCCC1,-1.1%,–
Fc1ccc(C2(Cn3cncn3)OC2c2ccccc2Cl)cc1 (stereo not given),-12.4%,–
CCCCOC(=O)[C@@H](C)Oc1ccc(Oc2ccc(C#N)cc2F)cc1,2.69%,–
O=[N+]([O-])c1cccc2c([N+](=O)[O-])cccc12,12.1%,–
C=CCC1=C(C)[C@@H](OC(=O)[C@@H]2[C@@H](C=C(C)C)C2(C)C)CC1=O,–,21.9 µM (active)
COc1cc(C[C@@H](C)N)c(OC)cc1C,-18.4%,–
CC(=O)CCc1ccc2c(c1)OCO2,-4.06%,–
O=C1CN=C(c2ccccc2)c2cc([N+](=O)[O-])ccc2N1,-5.38% [at 35.3 µM],–
ClCCCN1CCN(c2cccc(Cl)c2)CC1,-13.6% [at 35.3 µM],–
CCNc1nc(NC(C)C)nc(OC)n1,0.271%,–
COc1cccc(C(=O)NN(C(=O)c2cc(C)cc(C)c2)C(C)(C)C)c1C,-11.6%,–
CN(N=O)C(N)=O,-0.941%,–

Structure (SMILES),"activity change, negative = cytotoxicity",Potency
CCC#N,2.23%,–
OC(c1ccccc1)(c1ccccc1)C1CCNCC1,5.56% [at 35.3 µM],–
CCC(=O)c1ccccc1,8.25%,–
CCOP(=O)(OCC)OP(=O)(OCC)OCC,-5.12%,–
Nc1ccccc1Cl,4.25%,–
CCOc1nc(C(Cl)(Cl)Cl)ns1,6.45%,–
CNC(=O)N(C)c1nc2ccccc2s1,-2.72%,–
CN/C(=N\[N+](=O)[O-])NCC1CCOC1 (stereo not given),1.88%,–
CC(C)CC(N(C)C)C1(c2ccc(Cl)cc2)CCC1 (stereo not given),-9.52% [at 35.3 µM],–
COc1ncc(F)c2nc(S(=O)(=O)Nc3c(F)cccc3F)nn12,-4.92% [at 35.3 µM],–
CC(C)NCC(O)c1ccc(N)c(C#N)c1 (stereo not given),-0.993% [at 35.3 µM],–
O=C(O)c1cccc(Cl)c1,0.665%,–
CCSC(=O)N(CC)C1CCCCC1,14.6%,–
COP(=S)(OC)Oc1ccc(S(N)(=O)=O)cc1,2.71% [at 35.3 µM],–
CCOC(=O)N(C)C(=O)CSP(=S)(OCC)OCC,4.21%,–
COC(=O)COc1ccc(Cl)cc1Cl,14.4%,–
CCN(CC)C(=O)[C@@H]1C=C2c3cccc4[nH]cc(c34)C[C@H]2N(C)C1,-9.84% [at 200 µM],–
COc1cccc2c1cc([N+](=O)[O-])c1c(C(=O)O)cc3c(c12)OCO3,–,17.4 µM (active)
CCN(Cc1ccc(Cl)nc1)/C(=C/[N+](=O)[O-])NC,-0.0079% [at 35.3 µM],–
O=NN1CCCCC1,12.9%,–
